# Assay results: PubChem BioAssay AID1159580 (chemical genetic matrix, 2015)
# Hit rate of the full screen: of about 5,500 compounds, about 2,000 (36%) were called active. Inconclusive results (about 18%) are left out. Some of the results follow. A number with no mark means an inactive call. No stated cut-off is given here; in the data, active means normalized growth mostly below about 0.91 (no sharp cut-off); inconclusive means no clear call, values can overlap the other calls; inactive means mostly above about 0.92.
# Experiment: chemical genetic growth profiling, strain panel (AID 1159580);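 further: tested at 20 µM; growth read once vehicle control cultures reached saturation at 30 °C; 1 = growth at the plate median or of vehicle wells; lower values mean less growth of the strain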
# Conditions: S. cerevisiae deletion strains, growth OD
structure (smiles),measurement,setting,value
COC(=O)[C@]1(C)CCC[C@]2(C)c3ccc(C(C)C)cc3C(=O)CC12 (stereo partly drawn),normalized growth,"locus YAL013W, strain DEP1, active compounds read low",0.981
same,normalized growth,"locus YAL021C, strain ccr4, active compounds read low",0.992
same,normalized growth,"locus YAL026C, strain drs2, active compounds read low",0.952
same,normalized growth,"locus YAL030W, strain snc1, active compounds read low",0.974
same,normalized growth,"locus YBL061C, strain skt5, active compounds read low",0.972
same,normalized growth,"locus YBR009C, strain hhf1, active compounds read low",0.961
same,normalized growth,"locus YBR021W, strain FUR4, active compounds read low",1.1
same,normalized growth,"locus YBR023C, strain chs3, active compounds read low",0.973
same,normalized growth,"locus YBR171W, strain sec66, active compounds read low",0.869 (active)
same,normalized growth,"locus YBR229C, strain ROT2, active compounds read low",0.986
same,normalized growth,"locus YBR231C, strain swc5, active compounds read low",0.968
same,normalized growth,"locus YBR279W, strain paf1, active compounds read low",0.971
same,normalized growth,"locus YCL011C, strain gbp2, active compounds read low",0.961
same,normalized growth,"locus YCL016C, strain dcc1, active compounds read low",0.979
same,normalized growth,"locus YCL029C, strain bik1, active compounds read low",1.01
same,normalized growth,"locus YCL061C, strain MRC1, active compounds read low",0.968
same,normalized growth,"locus YCL069W, strain vba3, active compounds read low",0.956
same,normalized growth,"locus YCR088W, strain abp1, active compounds read low",0.96
same,normalized growth,"locus YDL005C, strain med2, active compounds read low",0.945
same,normalized growth,"locus YDL035C, strain GPR1, active compounds read low",0.999
same,normalized growth,"locus YDL040C, strain nat1, active compounds read low",0.96
same,normalized growth,"locus YDL074C, strain BRE1, active compounds read low",0.863
same,normalized growth,"locus YDL101C, strain DUN1, active compounds read low",0.969
same,normalized growth,"locus YDL134C, strain PPH21, active compounds read low",0.974
same,normalized growth,"locus YDL185W, strain tfp1, active compounds read low",1
same,normalized growth,"locus YDL192W, strain arf1, active compounds read low",1.01
same,normalized growth,"locus YDR001C, strain nth1, active compounds read low",0.957
same,normalized growth,"locus YDR069C, strain doa4, active compounds read low",0.974
same,normalized growth,"locus YDR101C, strain arx1, active compounds read low",1.01
same,normalized growth,"locus YDR137W, strain rgp1, active compounds read low",0.866
same,normalized growth,"locus YDR150W, strain NUM1, active compounds read low",0.975
same,normalized growth,"locus YDR159W, strain sac3, active compounds read low",0.95
same,normalized growth,"locus YDR162C, strain NBP2, active compounds read low",0.866
same,normalized growth,"locus YDR195W, strain ref2",0.97
same,normalized growth,"locus YDR297W, strain sur2, active compounds read low",0.967
same,normalized growth,"locus YDR318W, strain mcm21, active compounds read low",1.02
same,normalized growth,"locus YDR334W, strain swr1, active compounds read low",0.948
same,normalized growth,"locus YDR335W, strain msn5, active compounds read low",0.978
same,normalized growth,"locus YDR388W, active compounds read low",1
same,normalized growth,"locus YDR392W, strain spt3, active compounds read low",0.732 (active)
same,normalized growth,"locus YDR502C, strain sam2, active compounds read low",0.985
same,normalized growth,"locus YEL003W, strain gim4, active compounds read low",0.977
same,normalized growth,"locus YEL037C, strain rad23, active compounds read low",0.95
same,normalized growth,"locus YEL061C, strain CIN8 (second series), active compounds read low",0.948
same,normalized growth,"locus YEL061C, strain CIN8, active compounds read low",0.997
same,normalized growth,"locus YER015W, strain faa2, active compounds read low",0.974
same,normalized growth,"locus YER016W, strain bim1, active compounds read low",0.958
same,normalized growth,"locus YER110C, active compounds read low",1.02
same,normalized growth,"locus YER111C, strain swi4, active compounds read low",0.956
same,normalized growth,"locus YER155C, strain BEM2 (second series), active compounds read low",0.956
same,normalized growth,"locus YER155C, strain BEM2, active compounds read low",0.995
same,normalized growth,"locus YER167W, strain BCK2, active compounds read low",0.997
same,normalized growth,"locus YFR010W, strain ubp6, active compounds read low",0.977
same,normalized growth,"locus YGL078C, strain dbp3, active compounds read low",0.988
same,normalized growth,"locus YGL086W, strain mad1, active compounds read low",1.01
same,normalized growth,"locus YGL167C, strain pmr1, active compounds read low",0.928
same,normalized growth,"locus YGL173C, strain kem1, active compounds read low",0.97
same,normalized growth,"locus YGL227W, strain vid30, active compounds read low",0.972
same,normalized growth,"locus YGL240W, strain doc1, active compounds read low",0.973
same,normalized growth,"locus YGL248W, strain PDE1, active compounds read low",0.971
same,normalized growth,"locus YGL253W, strain hxk2, active compounds read low",0.978
same,normalized growth,"locus YGR078C, strain PAC10, active compounds read low",0.957
same,normalized growth,"locus YGR135W, strain pre9, active compounds read low",0.954
same,normalized growth,"locus YGR229C, strain SMI1, active compounds read low",0.861
same,normalized growth,"locus YGR252W, strain gcn5, active compounds read low",1.1
same,normalized growth,"locus YHR013C, strain ard1, active compounds read low",0.959
same,normalized growth,"locus YHR027C, strain rpn1, active compounds read low",0.971
same,normalized growth,"locus YHR030C, strain SLT2, active compounds read low",1
same,normalized growth,"locus YHR079C, strain IRE1 (second series), active compounds read low",0.999
same,normalized growth,"locus YHR094C, strain hxt1, active compounds read low",0.995
same,normalized growth,"locus YHR129C, strain ARP1, active compounds read low",0.994
same,normalized growth,"locus YHR142W, strain chs7, active compounds read low",0.98
same,normalized growth,"locus YHR200W, strain rpn10, active compounds read low",0.993
same,normalized growth,"locus YIL066C, strain RNR3, active compounds read low",0.974
same,normalized growth,"locus YIL073C, strain SPO22, active compounds read low",1.01
same,normalized growth,"locus YIL125W, strain kgd1, active compounds read low",0.996
same,normalized growth,"locus YIR030C, strain dcg1, active compounds read low",0.993
same,normalized growth,"locus YJL092W, strain hpr5, active compounds read low",0.946
same,normalized growth,"locus YJL095W, strain BCK1 (second series), active compounds read low",0.972
same,normalized growth,"locus YJL095W, strain BCK1, active compounds read low",0.889
same,normalized growth,"locus YJL115W, strain asf1, active compounds read low",0.962
same,normalized growth,"locus YJL129C, strain trk1, active compounds read low",0.899
same,normalized growth,"locus YJL134W, strain LCB3, active compounds read low",0.989
same,normalized growth,"locus YJL154C, strain vps35, active compounds read low",0.967
same,normalized growth,"locus YJL164C, strain tpk1, active compounds read low",0.957
same,normalized growth,"locus YJL166W, strain qcr8, active compounds read low",0.968
same,normalized growth,"locus YJL168C, strain set2, active compounds read low",0.998
same,normalized growth,"locus YJL187C, strain SWE1 (second series), active compounds read low",0.98
